Experimental findings from the supplement of paper PMC7595190 are described below.

Unmarked numbers belong to inactive results.

In this experiment the test system is MV4-11. The experiment can be described thus: CellTox Green cytotoxicity fluorescence relative to DMSO vehicle (fold of vehicle RFU); higher = more cell death (loss of membrane integrity), active = 2 or more. The procedure:
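Paediatric AML cell lines (MV4-11, CMK, Kasumi-1; 4x10^4 cells/well, 96-well) treated with single compounds from the Selleckchem apoptosis library at 0.01, 0.1 and 1 µM. Cytotoxicity was read with CellTox Green (RFU, Ex 485/Em 520) at 24, 48 and 72 h and normalised to the 0.1% DMSO vehicle. Normalised RFU >= 2 was taken as a successful, cell-killing treatment.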

Regarding `CC1=C(O)C(=O)C=C2C1=CC=C1[C@@]2(C)CC[C@@]2(C)[C@@H]3C[C@](C)(C(=O)O)CC[C@]3(C)CC[C@]12C` [Celastrol], the “CellTox Green cytotoxicity fluorescence” value by setting is: (0.01 µM, 24 h) 0.931; (0.01 µM, 48 h) 0.955; (0.01 µM, 72 h) 0.964; (0.1 µM, 24 h) 0.966; (0.1 µM, 48 h) 0.976; (0.1 µM, 72 h) 1.01. Moreover, the “CellTox Green cytotoxicity fluorescence” value by setting is: (1 µM, 24 h) 1.29; (1 µM, 48 h) 1.96; (1 µM, 72 h) 2.21 (active).

As for `CN[C@@H]1C[C@H]2O[C@@](C)([C@@H]1OC)n1c3ccccc3c3c4c(c5c6ccccc6n2c5c31)C(=O)NC4` [Staurosporine], the “CellTox Green cytotoxicity fluorescence” value is, setting by setting: (0.01 µM, 24 h) 0.985; (0.01 µM, 48 h) 1.41; (0.01 µM, 72 h) 1.83; (0.1 µM, 24 h) 1.01; (0.1 µM, 48 h) 1.48; (0.1 µM, 72 h) 1.96. Besides, the “CellTox Green cytotoxicity fluorescence” value (1 µM, 24 h) was 1.36; the “CellTox Green cytotoxicity fluorescence” value (1 µM, 48 h) is 2.34 (active); the “CellTox Green cytotoxicity fluorescence” value (1 µM, 72 h) is 2.42 (active).

Consider `O=c1[nH]c2ccccc2n1C1CCN(Cc2ccc(-c3[nH]c4cc5ncnc5cc4nc3-c3ccccc3)cc2)CC1`, for which the “CellTox Green cytotoxicity fluorescence” value (0.01 µM, 24 h) is 1; the “CellTox Green cytotoxicity fluorescence” value (0.01 µM, 48 h) is 0.995; the “CellTox Green cytotoxicity fluorescence” value (0.01 µM, 72 h) is 0.956; the “CellTox Green cytotoxicity fluorescence” value (0.1 µM, 24 h) is 1; the “CellTox Green cytotoxicity fluorescence” value (0.1 µM, 48 h) was 0.999; the “CellTox Green cytotoxicity fluorescence” value (0.1 µM, 72 h) was 0.993. Also, the “CellTox Green cytotoxicity fluorescence” value (1 µM, 24 h) is 1.04; the “CellTox Green cytotoxicity fluorescence” value (1 µM, 48 h) is 1.1; the “CellTox Green cytotoxicity fluorescence” value (1 µM, 72 h) was 1.21.

In the case of `O=C(O)C(=O)c1cn(Cc2ccccc2)c2ccc(-c3ccc(OC(F)(F)F)cc3)cc12` [Tiplaxtinin], the “CellTox Green cytotoxicity fluorescence” value reads like this: (0.01 µM, 24 h) 1.02; (0.01 µM, 48 h) 1.02; (0.01 µM, 72 h) 1.04; (0.1 µM, 24 h) 1.01; (0.1 µM, 48 h) 1.02; (0.1 µM, 72 h) 1.03. The “CellTox Green cytotoxicity fluorescence” value was 0.997 (1 µM, 24 h); 1.01 (1 µM, 48 h); 1 (1 µM, 72 h).
